Results as given in PubChem BioAssay (NCI).
This is part of a sample that, as a whole, favours compounds with a hit. Of some 79,000 tested, about 15% had one in any assay. Rule as the data show it: active = growth inhibition above about 70%; inactive = the rest.

How the values were obtained:
[1] = NCI Yeast Anticancer Drug Screen. Data for the rad50 strain (AID 155);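 also: 0% = growth of vehicle-only cultures of the same strain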; settings: S. cerevisiae rad50 strain growth inhibition; at 50.0 µM; active compounds read high
How it was run: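 Growth of the mutant yeast was measured after compound exposure and referenced to vehicle-treated cultures.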

[2] = NCI Yeast Anticancer Drug Screen. Data for the mec2-1 strain (AID 157); settings: S. cerevisiae mec2-1 strain, at 50.0 µM, active compounds read high
How it was run: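 Vehicle-treated cultures served as reference for growth inhibition of compound-exposed mec2-1 yeast.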

[3] = NCI Yeast Anticancer Drug Screen. Data for the sgs1 mgt1 strain (AID 161);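 also: 0% = growth of cultures given vehicle only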; settings: S. cerevisiae sgs1 mgt1 strain, at 50.0 µM, active compounds read high
How it was run: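 Inhibition of yeast growth, normalised to vehicle-treated controls, is reported for a strain bearing genetic alterations in DNA damage repair.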

[4] = NCI Yeast Anticancer Drug Screen. Data for the cln2 rad14 strain (AID 165);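 also: 0% = growth equal to vehicle treated cultures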; settings: S. cerevisiae cln2 rad14 strain, at 50.0 µM, active compounds read high
How it was run: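 Each compound was tested on cln2 rad14 yeast. Inhibition of growth was calculated against vehicle-exposed controls.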

[5] = NCI Yeast Anticancer Drug Screen. Data for the bub3 strain (AID 167); settings: S. cerevisiae bub3 mutant strain, at 50.0 µM, active compounds read high
How it was run: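 Whole-cell yeast assay. The mutant strain was incubated with compounds, and growth inhibition was determined by comparison with vehicle-treated cells.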

[6] = NCI Yeast Anticancer Drug Screen. Data for the mlh1 rad18 strain (AID 175); settings: S. cerevisiae mlh1 rad18 strain growth inhibition; at 50.0 µM; active compounds read high
How it was run: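 Vehicle-treated cultures served as the reference for growth inhibition in a yeast strain carrying DNA damage repair alterations exposed to each compound.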

Measured: growth inhibition

CCOC(=O)C1=C(Nc2cccc3ccccc23)OC/C1=N\NC(=O)c1ccccc1O
inactive: [1] 24.2% | [2] 28.6% | [3] 20.3% | [4] 14.8% | [5] 27.8% | [6] 12.8%

COc1ccc2c(c1OC)C(O)N1CCc3cc4c(cc3C1=C2C(=O)c1ccccc1)OCO4 (stereo not given)
inactive: [1] 6.75% | [2] 14.2% | [3] 0.5% | [4] -5.3% | [5] 28.1% | [6] 22.8%

CCN(CC)C(=O)C1Cc2ccccc2N(C)C1 (stereo not given)
inactive: [1] -16.6% | [2] -8.5% | [3] -10.4% | [4] -41.5% | [5] 3.05% | [6] -2.85%

BrCCCCCOc1ccc(-c2c3ccccc3c(-c3ccc(OCCCCCBr)cc3)c3ccccc23)cc1
inactive: [1] 11.4% | [2] 18.1% | [3] 12.8% | [4] 0.05% | [5] -12.9% | [6] 12.8%

Cc1cc(=O)c2c([nH]1)c1c(c3[nH]c(C)cc(=O)c32)Oc2ccccc2O1
inactive: [1] 65.2% | [2] 5% | [3] -2.95% | [4] -10.6% | [5] -5.55% | [6] 27.9%

CC(C)NC(=O)CC(NCc1ccccc1)C(=O)O (stereo not given)
inactive: [1] 5.85% | [2] 6.8% | [3] 21.1% | [4] 9.5% | [5] -6.8% | [6] 10.2%

CCCCCCCCCCCCCCCCN=C1C=Cc2ccccc2C1=NCCCCCCCCCCCCCCCC
inactive: [1] -0.45% | [2] 6.4% | [3] 11.6% | [4] 11.6% | [5] 5.95% | [6] 4.4%

O=c1[nH]c2cc(Cl)ccc2nc1/C(=N\Nc1ccccc1)C(O)c1ccc(Cl)c(Cl)c1 (stereo not given)
inactive: [1] 11.6% | [2] -4.8% | [3] -9.55% | [4] 24.4% | [5] 17.1% | [6] 19%

CCOC(=O)C(=O)C1CC(c2ccccc2)=NNC1=O (stereo not given)
inactive: [1] 23% | [2] 26.5% | [3] 12.9% | [4] 23.1% | [5] 31.1% | [6] 26.2%

N#CC(C#N)=C(N)/C(C#N)=C/c1ccc(O)c(O)c1
inactive: [1] -14.2% | [2] -4.9% | [3] -5.25% | [4] 3.7% | [5] 2.4% | [6] 6.85%

O=C1OCC/C1=C\c1ccsc1
inactive: [1] 6.4% | [2] 10.2% | [3] -6.9% | [4] -6% | [5] -8.3% | [6] -3.4%

CCCCCCC(=O)C(N)Cc1ccccc1 (stereo not given)
inactive: [1] 0.45% | [2] -27.1% | [3] 3.7% | [4] 8.2% | [5] -1.1% | [6] 20%

O=C(Nc1cccc(Cl)c1)Oc1ccccc1
inactive: [1] 17.6% | [2] 4.45% | [3] -4.3% | [4] 16.4% | [5] 15.3% | [6] 8.2%

COc1ccc(C(c2ccc(N(Cc3ccccc3)Cc3ccccc3)cc2NC(C)=O)c2ccc(N(Cc3ccccc3)Cc3ccccc3)cc2NC(C)=O)cc1OC
inactive: [1] 5.75% | [2] -5.25% | [3] -19.9% | [4] -8.55% | [5] -6.1% | [6] 26.7%

Cc1cc(NC(=O)C(=O)CC(=O)c2ccc(Cl)s2)no1
inactive: [1] -51.3% | [2] 4.95% | [3] -8.55% | [4] -56.4% | [5] -6.7% | [6] -2.6%

Cn1c(=O)n(CCn2c(=O)n(C)c3ccccc32)c2ccccc21
inactive: [1] -1.6% | [2] 14% | [3] -3.15% | [4] 3.55% | [5] 4.5% | [6] -3.8%

c1cc[n+]2cc3c(ccc4cc5cccc[n+]5cc43)cc2c1
inactive: [1] 17.4% | [2] 11.1% | [3] 31.4% | [4] 58% | [5] -2.3% | [6] 11.6%

COc1ccc(Cl)cc1NC(=O)c1ccc(C(=O)Nc2cc(Cl)ccc2OC)cc1
inactive: [1] -5.85% | [2] 7.3% | [3] -10.2% | [4] -22.9% | [5] 0.7% | [6] 9.5%

O=C1CCC(N2C(=O)c3ccccc3C2=O)C(=O)O1 (stereo not given)
inactive: [1] -21.9% | [2] -5.45% | [3] -0.95% | [4] -38% | [5] 8.5% | [6] -12.9%

O=c1c2ccccc2c(Cc2ccccc2)nn1C1CCCCCC1
inactive: [1] -14.2% | [2] 2% | [3] 30.9% | [4] -29.5% | [5] 27.1% | [6] 16.1%
